Experiments:
Test in all cases: PBM binding z-score (relative to random genomic background probes); higher = stronger binding; sequences stand for … in GC…GCGATTGACAGCGTAGAATGAAGG
[1] = test system: FXR:RXRa (NR concentration 270 nM, RXRa partner concentration 90 nM)
Summary of the method: (§1)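 Antibodies against each partner of ligand-free nuclear receptor dimers (one per run) detected binding on custom Agilent 4×180K protein-binding microarrays after 1 h incubation. The double-stranded probes had 34-nt variable regions carrying direct-repeat seeds, single-nucleotide variants, half-site ablations and random human genomic background sequences. Binding z-scores, from regression-normalized fluorescence, use the random background probes as reference.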

[2] = test system: LXRa:RXRa (NR concentration 270 nM, RXRa partner concentration 90 nM)
Summary of the method: as §1

[3] = test system: LXRa homodimer (NR concentration 270 nM)
Summary of the method: as §1

[4] = test system: LXRb:RXRa (NR concentration 270 nM, RXRa partner concentration 90 nM)
Summary of the method: as §1

[5] = test system: LXRb homodimer (NR concentration 270 nM)
Summary of the method: as §1

[6] = test system: PPARa:RXRa (NR concentration 270 nM, RXRa partner concentration 90 nM)
Summary of the method: as §1

[7] = test system: PPARg:RXRa (NR concentration 180 nM, RXRa partner concentration 90 nM)
Summary of the method: as §1

[8] = test system: PPARg:RXRa 270nM:90nM, anti-RXR (NR concentration 270 nM, RXRa partner concentration 90 nM)
Summary of the method: as §1

[9] = test system: PPARg:RXRa 30nM:10nM, anti-RXR (NR concentration 30 nM, RXRa partner concentration 10 nM)
Summary of the method: as §1

[10] = test system: PPARg:RXRa 90nM:30nM, anti-RXR (NR concentration 90 nM, RXRa partner concentration 30 nM)
Summary of the method: as §1

[11] = test system: PPARg:RXRa DBDmut IVT, anti-RXR (DBD mutation: RXRa K156A/R161A, NR concentration 270 nM, RXRa partner concentration 90 nM)
Summary of the method: as §1

[12] = test system: PPARg:RXRa IVT, anti-PPARg (NR concentration 270 nM, RXRa partner concentration 90 nM)
Summary of the method: as §1

[13] = test system: PPARg DBDmut:RXRa IVT, anti-PPARg (DBD mutation: PPARg1 K132A/R137A, NR concentration 270 nM, RXRa partner concentration 90 nM)
Summary of the method: as §1

[14] = test system: PPARg DBDmut IVT, anti-PPARg (DBD mutation: PPARg1 K132A/R137A, NR concentration 270 nM)
Summary of the method: as §1

[15] = test system: PPARg homodimer (NR concentration 180 nM)
Summary of the method: as §1

[16] = test system: PXR:RXRa (NR concentration 270 nM, RXRa partner concentration 90 nM)
Summary of the method: as §1

[17] = test system: PXR homodimer (NR concentration 270 nM)
Summary of the method: as §1

[18] = test system: RARa:RXR (NR concentration 270 nM, RXRa partner concentration 90 nM)
Summary of the method: as §1

[19] = test system: RARa homodimer (NR concentration 270 nM)
Summary of the method: as §1

[20] = test system: RARb:RXRa (NR concentration 270 nM, RXRa partner concentration 90 nM)
Summary of the method: as §1

Sequence | PBM binding z-score [1] | PBM binding z-score [2] | PBM binding z-score [3] | PBM binding z-score [4] | PBM binding z-score [5] | PBM binding z-score [6] | PBM binding z-score [7] | PBM binding z-score [8] | PBM binding z-score [9] | PBM binding z-score [10] | PBM binding z-score [11] | PBM binding z-score [12] | PBM binding z-score [13] | PBM binding z-score [14] | PBM binding z-score [15] | PBM binding z-score [16] | PBM binding z-score [17] | PBM binding z-score [18] | PBM binding z-score [19] | PBM binding z-score [20]
ACTAGTTGGTCAGCTGAGGTCATACACAATTCGG | 3.84 | 3.45 | 3.44 | 3.54 | 1.09 | 3.52 | 1.43 | 1.72 | 0.448 | 1.14 | 1.47 | 2.35 | 1.46 | 1.13 | 3.38 | 5.65 | 3.46 | 4.45 | 0.98 | 3.15
TCGAGTAGGTTACCAATAGGGCATTCAGCTTTCT | 0.215 | 2.16 | -0.0808 | 0.671 | -1.16 | 1.36 | 0.697 | 1.32 | 1.08 | 1.1 | 3.28 | 2.9 | -0.0313 | 0.193 | -0.151 | 0.391 | -0.656 | 0.441 | -0.367 | 1.08
GGAACGAGGGCAAGTTGATCGCAGAGTTTGATGG | 0.747 | 0.257 | -0.518 | 0.128 | -0.392 | 1.6 | 0.859 | 0.878 | -0.211 | 0.517 | 3.49 | 2.88 | 0.162 | -0.887 | -0.254 | 0.576 | -0.0478 | 0.607 | -0.361 | 2.51
CCTAGCAGGCCAGGGTCAGTCAAGCATTTCGCTT | 0.838 | 0.841 | -0.832 | 1.08 | -1.29 | 1.85 | -0.277 | 0.376 | -0.624 | -0.0858 | -0.0042 | 0.156 | -1.41 | -1.98 | 0.086 | 1.04 | -0.793 | 1.69 | -0.695 | 2.09
TCTGCTAGGTCAGCGATGGTCAGCTAATCTGCTA | 1.17 | 0.657 | -0.944 | 0.271 | -0.838 | 1.66 | 0.772 | 1.62 | 1.56 | 1.29 | 3.18 | 3.05 | -0.711 | -0.258 | 0.723 | 0.17 | -1.61 | 1.31 | -1.26 | 3.33
AGGATGAGGTTAAGATCAGGGAAACAGAATACAT | 2.5 | 2.06 | 0.0836 | 2.16 | 0.492 | 3.06 | 1.63 | 1.38 | 0.783 | 1.01 | -0.114 | 0.973 | 0.72 | 0.516 | 1.27 | 1.56 | 1.2 | 1.9 | 1.63 | 2.1
